Assay [1] relates to Zika virus NS2B-NS3 protease (linked construct). Nature of the assay: Primary screen NINDS Rhodamine qHTS for Zika virus inhibitors (AID 1347160). Also: nearly all actives have a fitted effect of over 55% in size. As to activity change, negative = inhibition: % is scaled to controls: 0 for no effect and ±100 for the full control effect. The procedure, abridged:
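Purified linked NS2B-NS3 protease (NS2B hydrophilic domain joined to NS3 protease by flexible linker), 25 nM in 10 mM Tris-HCl pH 8.0, 0.01% Tween 20. Compounds titrated, 15 min preincubation at room temperature; 1.5 microM Rhodamine110 substrate, FITC fluorescence change over 15 min.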
For orientation: In qHTS, concentration-response curves come from the screen itself.

The nature of assay [2]: qHTS to identify inhibitors of the type 1 interferon - major histocompatibility complex class I in skeletal muscle: primary screen against the NCATS Mechanism Interrogation Plate v5.0 (MIPE) Libary (AID 1347411). Also: nearly all actives have a fitted effect of over 65% in size. Also: potency is read from the fitted curve at half-maximal effect.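 As to activity change, negative = inhibition: plate controls were vehicle for no effect and reference inhibitor for full effect.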 In a few lines:
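Luminescence from HiBiT-tagged endogenous HLA-B*08:01 served as the MHC class I read-out. CRISPR-engineered C25cl48 human myoblasts received 4.0 ng/ml IFN-beta plus compound for 24 hrs, with an 11-point, 1:3 series topping at 46 uM final.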

The nature of assay [3]: Confirmatory screen NINDS Rhodamine qHTS for Zika virus inhibitors (AID 1347161).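 Also: purified Zika NS2B-NS3 protease with linked NS2B cofactor domain and Rhodamine110 peptide substrate; series mostly up to about 110 µM; plate controls were no-inhibitor control for no effect and no-enzyme control for full effect; nearly all actives have a fitted effect of over 60% in size.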 In a few lines: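 In 10 mM Tris-HCl pH 8.0 containing 0.01% Tween 20, linked NS2B-NS3 protease (25 nM final) is exposed to test compounds for 15 min. Cleavage of 1.5 microM Rhodamine110 substrate is tracked by fluorescence over 15 min.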
The nature of assay [4]: Vero cells viability qHTS for Zika virus inhibitors (AID 1347167). Also: potency is read from the fitted curve at half-maximal effect. In a few lines:
(§1)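 Cells seeded at 2.5 x 10^5 cells/mL in DMEM with 4% FBS and attached overnight at 37 degrees C, then exposed to compound for 24 to 48 hours. Viability read as ATP content by CellTiter Glo luminescence.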

Assay [5] is described as follows: HepG2 cells viability qHTS for Zika virus inhibitors (AID 1347168). Also: potency is read from the fitted curve at half-maximal effect. In a few lines: as §1
Assay [6] has as its target Protein phosphatase 1D (Homo sapiens) (UniProt O15297). Nature of the assay: RapidFire Mass Spectrometry qHTS Assay for Modulators of WT P53-Induced Phosphatase 1 (WIP1) (AID 1347424).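 Also: amount of dephosphorylated VEPPL-S-QETFS peptide product formed by WIP1; series mostly up to about 63 µM; plate controls were DMSO wells for no effect and GSK830371 inhibitor control at 10 µM for full effect.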 In a few lines:
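10 nM WIP1 preincubated with compounds 1 hr at room temperature in pH 7.5 Tris buffer with 30 mM MgCl2, 1 mM TCEP; 2 uM VEPPL-pS-QETFS phosphopeptide for 5 min, formic acid quench; dephosphorylated product quantified by RapidFire MS against labelled standard.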

Assay [7] shares this target. Nature of the assay: Rhodamine-PBP qHTS Assay for Modulators of WT P53-Induced Phosphatase 1 (WIP1) (AID 1347425). Also: % of control where 0% means no effect. The procedure, abridged:
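Read-out: Rhodamine-PBP fluorescence (ex 525/em 598 nm) for released Pi, read each minute for 11 min after adding 10 uM VEPPL-pS-QETFS; signal taken as f1 minus pre-substrate f0. Enzyme 5 nM WIP1 with 1 hr room-temperature compound preincubation.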

Assay [8] is described as follows: Primary qHTS for inhibitors of La Crosse Virus (LACV) - induced cell death in SH-SY5Y cells (AID 1508616).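 Also: top concentration of the series differs between compounds; 0% = infected DMSO wells and 100% = uninfected DMSO wells; higher means more rescue of cells from virus-induced death.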 The procedure, abridged: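 Protection against LACV-induced cell death is scored in SH-SY5Y cells exposed to compounds and virus (0.01 MOI) for 6 days. Data normalized to virus-infected DMSO wells and virus-free DMSO wells.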

SMILES strings stand for the structures. Records with an inconclusive call do not appear. Values without a mark were called inactive. The source made the active and inactive calls. Calls follow the shape of the dose curve; as a rule, active = well fitted curve in the direction sought with a large enough effect; inconclusive = small, poorly fitted or top-dose-only effect, or another doubt; inactive = no such curve, though single readings can be large; an effect the other way counts as inactive or inconclusive.

Sequence of Protein phosphatase 1D (Homo sapiens) (O15297 whole entry, looked up): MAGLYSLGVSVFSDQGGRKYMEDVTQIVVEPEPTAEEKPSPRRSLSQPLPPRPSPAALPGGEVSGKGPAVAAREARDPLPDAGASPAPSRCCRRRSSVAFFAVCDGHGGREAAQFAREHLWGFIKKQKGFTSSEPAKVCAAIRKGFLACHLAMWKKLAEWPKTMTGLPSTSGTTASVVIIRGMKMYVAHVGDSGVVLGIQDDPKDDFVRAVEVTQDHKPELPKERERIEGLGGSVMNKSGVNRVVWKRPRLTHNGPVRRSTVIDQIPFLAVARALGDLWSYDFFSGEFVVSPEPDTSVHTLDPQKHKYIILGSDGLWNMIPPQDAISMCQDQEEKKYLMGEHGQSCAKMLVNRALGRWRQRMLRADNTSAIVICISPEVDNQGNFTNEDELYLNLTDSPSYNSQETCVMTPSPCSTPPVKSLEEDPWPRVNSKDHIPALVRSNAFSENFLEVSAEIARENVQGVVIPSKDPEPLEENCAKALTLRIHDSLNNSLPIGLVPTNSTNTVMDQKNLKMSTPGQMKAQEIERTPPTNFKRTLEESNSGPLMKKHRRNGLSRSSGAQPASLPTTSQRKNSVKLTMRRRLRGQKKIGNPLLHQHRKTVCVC

As for `COc1ccc(F)c(F)c1C(=O)c1cnc(NC2CCN(S(C)(=O)=O)CC2)nc1N`, the Potency entry in assay [1] was “inactive”. Also, the Potency in assay [2] was 2.94 µM (active).

For the compound `Cn1c2cc(S(C)=O)sc2c2cnn(Cc3cccc(N)c3)c(=O)c21` (stereo not drawn), in assay [2], the Potency result is “inactive”.

For `COc1c(OCCCN2CCOCC2)ccc2c3n(c(=NC(=O)c4cnc(N)nc4)nc12)CCN3`, the outcome in assay [1] is “inactive [at 10.7 µM]”.

Turning to `COc1cccc2nc(-c3cccs3)nc(NN3C(=O)C=C(C)C3=O)c12`, in assay [1], the Potency entry was “inactive”. Further, in assay [2], the Potency was 2.94 µM (active).

With `CN1CCN(Cc2ccc(NC(=O)Nc3ccc(Oc4cc(NC(=O)C5CC5)ncn4)cc3)cc2C(F)(F)F)CC1`, the Potency result in assay [1] is “inactive”. Also, the Potency in assay [2] was 0.415 µM (active).

`CCN1CCN(Cc2ccc(-c3cc4c(N[C@H](C)c5ccccc5)ncnc4[nH]3)cc2)CC1`: in assay [3], the Potency result is “inactive”. Further, the results for the Potency in assay [4], in assay [5] and in assay [2] were 53.7 µM (active), 38 µM (active) and 18.6 µM (active), respectively.

Take `CC1COC2(CCN(c3nc(=O)c4cc(C(F)(F)F)cc([N+](=O)[O-])c4s3)CC2)O1` (stereo not drawn): the Potency result in assay [1] and in assay [2] was “inactive” each time.

Take `CC(=O)c1c(C)c2cnc(Nc3ccc(N4CCNCC4)cn3)nc2n(C2CCCC2)c1=O`: the activity change, negative = inhibition in assay [1] was 8.21% [at 4.91 µM]. Also, the Potency in assay [2] is 14.7 µM (active).

As to `CCN(CC)CCCCNc1ncc2cc(-c3cc(OC)cc(OC)c3)c(NC(=O)NC(C)(C)C)nc2n1`, the Potency result in assay [3] is “inactive”. The Potency in assay [2] is 29.4 µM (active).

`COC(=O)C1=C(C)NC(C)=C(C(=O)OCCN2CCN(C(c3ccccc3)c3ccccc3)CC2)C1c1cccc([N+](=O)[O-])c1` (stereo not drawn): in assay [6], the Potency entry is “inactive”. Besides, the compound was classed as inactive in assay [7] and in assay [8].

For the compound `C=CC(=O)Nc1cc2c(Nc3ccc(F)c(Cl)c3)ncnc2cc1OCCCN1CCOCC1`, in assay [6], the Potency entry was “inactive”. For the same compound, the outcome in assay [7] was inactive.
